This is a sample that favours compounds with a hit; in the whole collection about 13% have one here.
Shiga inhibitor – Shiga toxin inhibition; Vero cells, Shiga toxin protein synthesis inhibition reporter; inhibition, % at 38.7 µM; 290,000 tested, 9.2% active; in the data active = inhibition mostly above about 28%, no sharp cut-off; inactive = mostly below about 43%
Lassa entry inh – inhibitors of Lassa virus binding or cell entry; Lassa virus pseudotype entry inhibition, cell reporter; Potency, µM (doses to about 37.9 µM), actives largely listed as inhibitors; 300,000 tested, 1.2% active; calls by dose curve; tested in HEK293 cells; also: nearly all actives have a fitted effect of over 50% in size
MARV entry inh – blocks Marburg virus binding to or entry into cells | Marburg virus pseudotyped entry inhibition, cell reporter | Potency, µM (doses to about 37.8 µM), hits mostly inhibitors | 300,000 tested, 1.8% active; calls by dose curve; tested in HEK293 cells
CHX counter – affects cycloheximide protein synthesis inhibition readout, counter-screen | cell reporter, cycloheximide protein synthesis inhibition counterscreen | 300,000 tested, 12% active | max response, % | AID 2314; in the data active = max response mostly above about 13%, no sharp cut-off; inactive = mostly below about 14%; also: read at 38.3 µM for the half of the compounds with a filed dose
FMDV antiviral – foot and mouth disease virus antiviral activity; FMDV antiviral cell-based qHTS; Potency, µM (highest dose often 57.9 µM), actives largely listed as inhibitors; 410,000 tested, 1.2% active; calls by dose curve; tested in HEK293T cells; also: read-out not given here; nearly all actives have a fitted effect of over 45% in size
HCV inhibitor – HCV inhibition; Huh7.5.1 HCVcc-Cre infection, luciferase reporter, 44 h; Potency, µM (titrated, usually from 41.8 µM), actives largely listed as inhibitors; 340,000 tested, 3.4% active; AID 651820
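Reporter virus HCVcc-Cre (~0.5 moi) infects cells exposed to compound; seeding density 1,000 cells/well with 4 h settling beforehand. Luminescence, 15 sec read, taken 44 h post-infection following a 15 min RT substrate incubation.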
HCV inh confirm – HCV inhibition, cherry-pick confirmation. Potency, µM (highest dose often 41.8 µM), hits mostly inhibitors. shares compounds with HCV inhibitor. HCVcc-Cre infectious virus cell assay, luciferase, inhibition. AID 720575. 640 tested, 78% active; also: nearly all actives have a fitted effect of over 80% in size
HCV cytotox – toxic to HCV host cells, flagging false HCV inhibitors; shares compounds with HCV inhibitor; HCV host cell line cytotoxicity counterscreen; Potency, µM (top dose mostly 41.8 µM), most hits filed as inhibitors; 640 tested, 22% active;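 also: 44 h compound exposure; nearly all actives have a fitted effect of over 55% in size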
Numbers stand for hits; n = inactive; u = inconclusive; x = no result shown. Unless noted, calls follow the shape of the dose curve; as a rule, active = well fitted curve in the direction sought with a large enough effect; inconclusive = small, poorly fitted or top-dose-only effect, or another doubt; inactive = no such curve, though single readings can be large; an effect the other way counts as inactive or inconclusive.

SMILES | Shiga inhibitor | Lassa entry inh | MARV entry inh | CHX counter | FMDV antiviral | HCV inhibitor | HCV inh confirm | HCV cytotox
COc1ccccc1-c1nc(-c2ccc(C(=O)O)cc2)no1 | x | x | x | x | n | x | x | x
CC1CCCN(CC(O)COc2ccc(-c3ccccc3)cc2)C1 (configuration not stated) | n | n | u | n | n | 2.82µM | 15.8µM | n
CC(C)CCn1c(=O)c2ccccc2n2c(=S)[nH]nc12 | n | x | n | n | n | u | x | x
Cc1ccc(C(C)NC(=O)c2ccco2)cc1 (configuration not stated) | n | n | n | n | n | 6.31µM | n | n
COc1cc(/C=N/n2nnnc2Nc2ccccc2)cc(OC)c1OC | n | n | u | n | n | u | u | n
Cc1c(C(=O)NCc2ccc3c(c2)OCO3)oc2ccc(Br)cc12 | n | n | n | n | n | n | x | x
Oc1ccc2ccccc2c1N=Nc1ccccc1F | n | x | x | n | n | u | x | x
COc1cccc(NC(=O)Nc2ccc(Cc3ccncc3)cc2)c1 | n | n | u | n | n | u | u | n
CC(C)n1cc(/C=C(\C#N)S(=O)(=O)c2ccccc2)c2ccccc21 | n | n | u | n | n | 8.91µM | u | n
COc1ccc(NC(=S)NCCSc2ccc(Cl)cc2)c(OC)c1 | n | u | u | n | n | 5.62µM | 25µM | n
Cc1nn(CC(=O)NCCCN2CCC(N3CCCCC3)CC2)c(=O)c2cc(-c3ccccc3)nn12 | n | x | x | n | n | 3.98µM | 25µM | n
CCC(CO)Oc1cc(NC(=O)c2ccc(C)cc2)c2ncn(C(C)C)c2c1 (configuration not stated) | x | x | x | x | n | u | u | n
COc1ccc(OC)c(NC(=O)c2nnn(Cc3ccccc3C)c2N)c1 | n | n | u | n | n | 7.08µM | 22.3µM | n
OCCC1CN(Cc2ccc(Oc3ncccn3)cc2)CCN1C1CCCC1 (configuration not stated) | n | x | x | n | n | n | x | x
CC(C)CC(=O)Nc1ccc(C(=O)COC(=O)Cc2n[nH]c(=O)c3ccccc23)cc1 | x | x | x | x | n | n | x | x
CCC(=O)Nc1c(-c2ccc(Cl)cc2)c(=O)c2ccccc2n1C | n | x | x | n | n | n | x | x
Cc1cnc(C=NNC(N)=S)c2cccc(N)c12 | x | 8.91µM | 7.08µM | x | n | u | u | n
CN(C)c1ccc(-c2nc(-c3ccccn3)no2)cc1[N+](=O)[O-] | x | u | u | x | n | x | x | x
Oc1ccccc1-c1nc(NCc2cccnc2)c2ccccc2n1 | n | x | x | n | n | 5.62µM | 12.5µM | n
COc1ccc(-c2nc(-c3ccccc3OC)no2)cc1OC | 161.8 | n | n | 65.7 | n | u | 22.3µM | n
Cc1sc(NC(=O)Cc2ccc3c(c2)OCO3)nc1-c1ccc2c(c1)CCN2C(=O)c1cccc(F)c1 | n | n | u | n | u | 3.98µM | 3.53µM | u
CN(CC(=O)Nc1ccc(C#N)cc1)Cc1ccc(Cl)c(Cl)c1 | n | n | n | n | n | n | x | x
CCOC(=O)c1ccc(NC(=O)C2C3CCC(C3)C2C(=O)O)cc1 (configuration not stated) | n | n | u | n | n | u | x | x
COc1ccc(CNc2cccc3[nH]c(C(F)(F)F)nc23)cc1OC | n | x | x | n | n | 5.62µM | 22.3µM | n
O=C(Nc1cccc(NC(=O)c2ccc(-c3ccc(Br)cc3)o2)c1)c1ccco1 | 92.1 | u | u | 38.3 | n | 6.31µM | 7.05µM | n
SMILES | Shiga inhibitor | Lassa entry inh | MARV entry inh | CHX counter | FMDV antiviral | HCV inhibitor | HCV inh confirm | HCV cytotox
O=C(Cc1ccc(Cl)cc1Cl)Nc1ccncc1Cl | n | x | x | n | u | 7.94µM | 7.05µM | 9.95µM
COc1ccc(NC(=S)N2CCCC2)cc1 | n | u | u | n | n | n | x | x
CCCN(CC(=O)Nc1ccccc1C)C(=O)c1oc2ccc(OCC)cc2c1C | x | n | n | x | n | u | x | x
CCOC(=O)c1cnc2c(C(F)(F)F)cccc2c1Nc1cccc(C(=O)OC)c1 | x | n | n | x | n | x | x | x
NC(=S)NN=Cc1nccc2ccccc12 | x | u | u | x | n | 2.82µM | 6.28µM | u
COc1ccc(N=Nc2c(C)[nH]c3ccccc23)cc1 | x | n | u | x | n | 7.08µM | 19.9µM | n
S=C(S)N1CCCC1 | x | u | u | x | n | u | 25µM | 28µM
CSc1ccc(/C=N/n2c(C)nnc2C)cc1 | n | n | n | n | n | u | x | x
CC(C)Cc1nnc(NC(=O)CSc2nc(O)c(Cc3ccccc3)c(=O)[nH]2)s1 | n | n | n | n | n | n | x | x
